Experiments:
Assay in all cases: log2 ratio of Biotin-Ahx-Ub-VS probe labelling (fragment/DMSO); higher = less target engagement (more negative = stronger competition), active = hit call of the paper (q ≤ 0.05, log2 ratio ≤ -1)
Conditions in all cases: compound concentration: 200 uM; treatment time: 3 h
USP42 = target: T1, USP42 (UniProt Q9H9J4)
T1 sequence (whole entry): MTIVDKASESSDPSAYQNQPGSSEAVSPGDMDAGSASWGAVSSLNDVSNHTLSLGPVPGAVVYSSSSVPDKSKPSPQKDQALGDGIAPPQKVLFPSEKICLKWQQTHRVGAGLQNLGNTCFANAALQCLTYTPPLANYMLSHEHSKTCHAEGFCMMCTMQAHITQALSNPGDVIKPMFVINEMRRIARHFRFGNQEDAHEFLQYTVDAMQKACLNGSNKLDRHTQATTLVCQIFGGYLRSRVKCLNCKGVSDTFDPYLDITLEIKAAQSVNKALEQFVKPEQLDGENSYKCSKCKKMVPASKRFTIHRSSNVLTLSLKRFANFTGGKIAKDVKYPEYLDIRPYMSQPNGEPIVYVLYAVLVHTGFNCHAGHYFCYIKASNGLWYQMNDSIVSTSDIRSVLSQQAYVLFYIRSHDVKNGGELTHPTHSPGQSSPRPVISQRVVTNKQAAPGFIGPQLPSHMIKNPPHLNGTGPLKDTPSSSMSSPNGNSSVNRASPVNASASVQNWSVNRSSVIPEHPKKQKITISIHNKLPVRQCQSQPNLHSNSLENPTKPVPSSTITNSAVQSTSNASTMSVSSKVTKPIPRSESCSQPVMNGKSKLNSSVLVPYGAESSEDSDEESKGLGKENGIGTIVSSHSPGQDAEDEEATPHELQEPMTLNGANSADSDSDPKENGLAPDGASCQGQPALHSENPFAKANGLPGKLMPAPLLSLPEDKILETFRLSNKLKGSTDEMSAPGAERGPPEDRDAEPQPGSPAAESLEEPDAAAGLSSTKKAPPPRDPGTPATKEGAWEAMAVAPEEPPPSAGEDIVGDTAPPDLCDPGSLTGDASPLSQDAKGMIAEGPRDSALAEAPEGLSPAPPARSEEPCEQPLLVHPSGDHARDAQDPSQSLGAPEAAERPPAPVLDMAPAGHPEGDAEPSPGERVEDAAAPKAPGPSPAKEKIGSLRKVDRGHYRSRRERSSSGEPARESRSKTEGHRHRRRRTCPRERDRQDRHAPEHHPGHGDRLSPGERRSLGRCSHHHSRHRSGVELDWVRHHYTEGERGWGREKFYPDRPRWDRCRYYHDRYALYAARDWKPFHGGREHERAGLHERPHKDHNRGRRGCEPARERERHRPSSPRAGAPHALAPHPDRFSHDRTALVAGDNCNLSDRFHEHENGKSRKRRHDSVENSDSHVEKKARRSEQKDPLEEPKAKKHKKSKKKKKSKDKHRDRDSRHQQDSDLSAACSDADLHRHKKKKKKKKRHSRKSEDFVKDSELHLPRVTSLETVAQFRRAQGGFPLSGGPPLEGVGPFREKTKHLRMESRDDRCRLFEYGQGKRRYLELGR
In short: (§1)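 Average log2 ratios of fragment over vehicle were obtained by unpaired t-test from global-median-normalised Spectronaut label-free quantities. Proteins with ≥2 unique peptides were included. HEK293T lysate (495 µg per sample) was treated in triplicate with fragment at 200 µM or vehicle for 3 h, then with Biotin-Ahx-Ub-VS at 0.5 µM final for 1 h, and labelled DUBs were NeutrAvidin-enriched and run by diaPASEF LC-MS/MS.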

USP46 = USP46 (UniProt P62068)
In short: as §1

USP47 = target: T2, USP47 (UniProt Q96K76)
T2 sequence (whole entry): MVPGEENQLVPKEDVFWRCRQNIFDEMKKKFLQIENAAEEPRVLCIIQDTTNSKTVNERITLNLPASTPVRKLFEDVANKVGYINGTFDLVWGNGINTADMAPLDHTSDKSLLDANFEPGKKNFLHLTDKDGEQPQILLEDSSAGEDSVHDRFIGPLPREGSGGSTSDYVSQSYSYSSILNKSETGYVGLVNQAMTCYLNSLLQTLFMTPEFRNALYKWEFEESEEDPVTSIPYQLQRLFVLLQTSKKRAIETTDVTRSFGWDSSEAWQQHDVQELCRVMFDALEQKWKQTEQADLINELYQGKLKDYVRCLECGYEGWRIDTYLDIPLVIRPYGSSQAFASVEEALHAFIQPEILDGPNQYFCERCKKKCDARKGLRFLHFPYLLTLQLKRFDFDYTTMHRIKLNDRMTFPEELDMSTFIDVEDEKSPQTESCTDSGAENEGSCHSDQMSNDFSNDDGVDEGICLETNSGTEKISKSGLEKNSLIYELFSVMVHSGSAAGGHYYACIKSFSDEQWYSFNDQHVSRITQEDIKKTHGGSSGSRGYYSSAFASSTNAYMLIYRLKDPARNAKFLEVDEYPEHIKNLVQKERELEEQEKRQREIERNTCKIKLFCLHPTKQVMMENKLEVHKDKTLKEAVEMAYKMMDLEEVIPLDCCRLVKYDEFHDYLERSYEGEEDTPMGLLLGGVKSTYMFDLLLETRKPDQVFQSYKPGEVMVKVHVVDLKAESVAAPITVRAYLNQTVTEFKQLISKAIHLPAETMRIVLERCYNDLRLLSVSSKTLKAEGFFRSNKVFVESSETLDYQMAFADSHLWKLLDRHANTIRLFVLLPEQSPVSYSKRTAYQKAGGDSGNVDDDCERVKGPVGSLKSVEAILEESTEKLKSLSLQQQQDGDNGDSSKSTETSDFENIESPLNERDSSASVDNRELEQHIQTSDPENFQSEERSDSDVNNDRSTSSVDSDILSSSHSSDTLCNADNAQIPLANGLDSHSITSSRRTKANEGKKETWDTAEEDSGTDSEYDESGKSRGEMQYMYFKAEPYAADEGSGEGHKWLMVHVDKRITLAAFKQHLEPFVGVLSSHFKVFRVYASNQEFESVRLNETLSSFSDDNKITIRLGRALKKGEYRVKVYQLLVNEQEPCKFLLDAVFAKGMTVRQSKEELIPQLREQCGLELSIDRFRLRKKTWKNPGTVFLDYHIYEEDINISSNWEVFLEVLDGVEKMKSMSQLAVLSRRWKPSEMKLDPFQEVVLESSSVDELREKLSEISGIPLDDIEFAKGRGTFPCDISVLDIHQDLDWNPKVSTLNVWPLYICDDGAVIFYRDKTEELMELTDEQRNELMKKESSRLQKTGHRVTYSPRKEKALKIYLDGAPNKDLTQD
In short: as §1

USP48 = target: T3, USP48 (UniProt Q86UV5)
T3 sequence (whole entry): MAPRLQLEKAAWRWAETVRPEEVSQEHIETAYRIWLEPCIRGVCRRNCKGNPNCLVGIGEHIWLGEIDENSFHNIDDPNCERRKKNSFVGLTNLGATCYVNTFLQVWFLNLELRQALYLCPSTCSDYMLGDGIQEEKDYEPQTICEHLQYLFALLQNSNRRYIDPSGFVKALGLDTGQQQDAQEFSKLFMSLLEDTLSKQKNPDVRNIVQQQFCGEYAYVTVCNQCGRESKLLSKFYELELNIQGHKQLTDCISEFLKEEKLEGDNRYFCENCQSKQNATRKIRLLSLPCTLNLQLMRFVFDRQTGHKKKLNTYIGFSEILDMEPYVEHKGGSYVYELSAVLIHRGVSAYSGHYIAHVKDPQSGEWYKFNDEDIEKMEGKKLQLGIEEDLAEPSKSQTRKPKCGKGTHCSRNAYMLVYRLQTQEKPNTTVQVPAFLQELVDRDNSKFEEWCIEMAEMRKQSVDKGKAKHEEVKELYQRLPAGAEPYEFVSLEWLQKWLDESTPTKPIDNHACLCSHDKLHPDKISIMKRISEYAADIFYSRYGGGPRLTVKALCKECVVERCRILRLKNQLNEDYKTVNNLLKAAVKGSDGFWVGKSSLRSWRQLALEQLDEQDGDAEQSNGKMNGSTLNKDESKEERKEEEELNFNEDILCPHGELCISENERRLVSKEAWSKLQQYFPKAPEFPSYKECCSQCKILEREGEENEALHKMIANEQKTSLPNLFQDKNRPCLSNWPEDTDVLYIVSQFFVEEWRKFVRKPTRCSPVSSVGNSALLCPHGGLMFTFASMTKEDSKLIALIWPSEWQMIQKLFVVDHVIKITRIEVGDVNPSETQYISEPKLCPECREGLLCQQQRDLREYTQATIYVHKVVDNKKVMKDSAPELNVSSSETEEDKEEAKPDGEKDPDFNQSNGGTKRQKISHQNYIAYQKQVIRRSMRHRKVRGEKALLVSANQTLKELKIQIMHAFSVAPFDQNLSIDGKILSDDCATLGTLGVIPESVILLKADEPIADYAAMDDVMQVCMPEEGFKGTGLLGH
In short: as §1

USP5 = target: T4, USP5 (UniProt P45974)
T4 sequence (whole entry): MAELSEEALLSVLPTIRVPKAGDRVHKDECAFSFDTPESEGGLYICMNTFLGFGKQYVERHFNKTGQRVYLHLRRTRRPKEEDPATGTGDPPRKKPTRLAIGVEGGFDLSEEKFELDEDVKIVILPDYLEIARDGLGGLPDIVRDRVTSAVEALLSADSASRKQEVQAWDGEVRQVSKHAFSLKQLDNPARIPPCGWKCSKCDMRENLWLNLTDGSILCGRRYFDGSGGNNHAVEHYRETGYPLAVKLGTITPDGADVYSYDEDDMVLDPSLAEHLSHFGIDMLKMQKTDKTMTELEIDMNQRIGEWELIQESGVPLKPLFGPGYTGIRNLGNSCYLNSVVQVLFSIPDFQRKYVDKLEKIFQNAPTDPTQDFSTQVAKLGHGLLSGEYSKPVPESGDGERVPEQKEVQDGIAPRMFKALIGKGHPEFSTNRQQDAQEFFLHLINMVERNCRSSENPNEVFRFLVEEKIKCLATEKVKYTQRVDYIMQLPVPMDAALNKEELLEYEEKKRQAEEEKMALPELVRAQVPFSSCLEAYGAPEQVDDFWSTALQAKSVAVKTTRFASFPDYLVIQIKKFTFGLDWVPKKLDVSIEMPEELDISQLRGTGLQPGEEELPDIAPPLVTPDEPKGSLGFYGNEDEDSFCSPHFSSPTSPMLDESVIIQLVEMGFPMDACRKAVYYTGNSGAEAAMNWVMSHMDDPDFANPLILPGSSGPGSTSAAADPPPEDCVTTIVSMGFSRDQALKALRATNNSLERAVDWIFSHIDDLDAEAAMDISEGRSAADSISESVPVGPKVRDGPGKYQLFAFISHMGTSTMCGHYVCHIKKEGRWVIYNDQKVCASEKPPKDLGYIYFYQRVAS
In short: as §1

USP54 = USP54 (UniProt Q70EL1)
In short: as §1

USP7 = USP7 (UniProt Q93009)
In short: as §1

USP8 = target: T5, USP8 (UniProt P40818)
T5 sequence (whole entry): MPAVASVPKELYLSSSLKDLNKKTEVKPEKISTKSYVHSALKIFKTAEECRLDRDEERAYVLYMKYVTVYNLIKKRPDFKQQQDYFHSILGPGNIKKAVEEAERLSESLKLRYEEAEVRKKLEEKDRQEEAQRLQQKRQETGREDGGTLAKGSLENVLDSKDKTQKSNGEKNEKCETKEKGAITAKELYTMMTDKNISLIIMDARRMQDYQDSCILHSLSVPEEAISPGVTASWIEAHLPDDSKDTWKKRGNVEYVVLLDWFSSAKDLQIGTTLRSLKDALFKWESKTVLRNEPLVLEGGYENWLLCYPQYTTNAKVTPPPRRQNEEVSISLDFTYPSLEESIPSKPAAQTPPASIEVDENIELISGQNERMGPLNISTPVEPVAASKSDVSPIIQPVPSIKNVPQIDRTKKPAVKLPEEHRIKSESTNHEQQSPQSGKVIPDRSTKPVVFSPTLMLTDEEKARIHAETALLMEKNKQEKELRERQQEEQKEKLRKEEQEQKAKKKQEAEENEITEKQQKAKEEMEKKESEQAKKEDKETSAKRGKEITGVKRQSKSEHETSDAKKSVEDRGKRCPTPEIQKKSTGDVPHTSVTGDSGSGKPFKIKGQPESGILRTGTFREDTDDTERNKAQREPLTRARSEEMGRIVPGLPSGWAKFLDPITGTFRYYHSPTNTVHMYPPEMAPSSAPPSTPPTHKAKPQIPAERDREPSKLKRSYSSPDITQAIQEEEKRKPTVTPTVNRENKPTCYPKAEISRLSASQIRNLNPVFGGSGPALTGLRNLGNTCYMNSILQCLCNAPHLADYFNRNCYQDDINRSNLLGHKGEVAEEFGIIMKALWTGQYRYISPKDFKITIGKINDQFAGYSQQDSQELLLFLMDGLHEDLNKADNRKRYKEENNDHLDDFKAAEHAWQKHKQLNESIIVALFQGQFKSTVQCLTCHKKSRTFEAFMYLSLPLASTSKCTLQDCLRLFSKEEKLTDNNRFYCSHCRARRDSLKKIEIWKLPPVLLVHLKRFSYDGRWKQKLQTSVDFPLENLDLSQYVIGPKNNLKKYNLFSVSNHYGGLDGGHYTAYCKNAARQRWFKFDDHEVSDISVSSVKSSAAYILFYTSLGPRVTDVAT
In short: as §1

USP9X = USP9X (UniProt Q93008)
In short: as §1

UniProt O00487 = target: UniProt O00487
In short: as §1

Measured: log2 ratio of Biotin-Ahx-Ub-VS probe labelling

Chain of USP46 (P62068 whole entry): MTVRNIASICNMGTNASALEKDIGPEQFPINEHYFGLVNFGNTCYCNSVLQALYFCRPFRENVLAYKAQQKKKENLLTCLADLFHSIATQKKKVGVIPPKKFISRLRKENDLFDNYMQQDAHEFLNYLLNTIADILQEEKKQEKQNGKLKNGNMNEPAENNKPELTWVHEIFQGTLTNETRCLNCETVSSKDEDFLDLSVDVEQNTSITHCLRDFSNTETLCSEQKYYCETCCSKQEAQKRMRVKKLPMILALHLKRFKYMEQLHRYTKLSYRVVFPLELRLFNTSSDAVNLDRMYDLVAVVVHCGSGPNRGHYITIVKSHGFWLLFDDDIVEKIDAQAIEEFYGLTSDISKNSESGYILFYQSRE
Chain of USP9X (Q93008 whole entry): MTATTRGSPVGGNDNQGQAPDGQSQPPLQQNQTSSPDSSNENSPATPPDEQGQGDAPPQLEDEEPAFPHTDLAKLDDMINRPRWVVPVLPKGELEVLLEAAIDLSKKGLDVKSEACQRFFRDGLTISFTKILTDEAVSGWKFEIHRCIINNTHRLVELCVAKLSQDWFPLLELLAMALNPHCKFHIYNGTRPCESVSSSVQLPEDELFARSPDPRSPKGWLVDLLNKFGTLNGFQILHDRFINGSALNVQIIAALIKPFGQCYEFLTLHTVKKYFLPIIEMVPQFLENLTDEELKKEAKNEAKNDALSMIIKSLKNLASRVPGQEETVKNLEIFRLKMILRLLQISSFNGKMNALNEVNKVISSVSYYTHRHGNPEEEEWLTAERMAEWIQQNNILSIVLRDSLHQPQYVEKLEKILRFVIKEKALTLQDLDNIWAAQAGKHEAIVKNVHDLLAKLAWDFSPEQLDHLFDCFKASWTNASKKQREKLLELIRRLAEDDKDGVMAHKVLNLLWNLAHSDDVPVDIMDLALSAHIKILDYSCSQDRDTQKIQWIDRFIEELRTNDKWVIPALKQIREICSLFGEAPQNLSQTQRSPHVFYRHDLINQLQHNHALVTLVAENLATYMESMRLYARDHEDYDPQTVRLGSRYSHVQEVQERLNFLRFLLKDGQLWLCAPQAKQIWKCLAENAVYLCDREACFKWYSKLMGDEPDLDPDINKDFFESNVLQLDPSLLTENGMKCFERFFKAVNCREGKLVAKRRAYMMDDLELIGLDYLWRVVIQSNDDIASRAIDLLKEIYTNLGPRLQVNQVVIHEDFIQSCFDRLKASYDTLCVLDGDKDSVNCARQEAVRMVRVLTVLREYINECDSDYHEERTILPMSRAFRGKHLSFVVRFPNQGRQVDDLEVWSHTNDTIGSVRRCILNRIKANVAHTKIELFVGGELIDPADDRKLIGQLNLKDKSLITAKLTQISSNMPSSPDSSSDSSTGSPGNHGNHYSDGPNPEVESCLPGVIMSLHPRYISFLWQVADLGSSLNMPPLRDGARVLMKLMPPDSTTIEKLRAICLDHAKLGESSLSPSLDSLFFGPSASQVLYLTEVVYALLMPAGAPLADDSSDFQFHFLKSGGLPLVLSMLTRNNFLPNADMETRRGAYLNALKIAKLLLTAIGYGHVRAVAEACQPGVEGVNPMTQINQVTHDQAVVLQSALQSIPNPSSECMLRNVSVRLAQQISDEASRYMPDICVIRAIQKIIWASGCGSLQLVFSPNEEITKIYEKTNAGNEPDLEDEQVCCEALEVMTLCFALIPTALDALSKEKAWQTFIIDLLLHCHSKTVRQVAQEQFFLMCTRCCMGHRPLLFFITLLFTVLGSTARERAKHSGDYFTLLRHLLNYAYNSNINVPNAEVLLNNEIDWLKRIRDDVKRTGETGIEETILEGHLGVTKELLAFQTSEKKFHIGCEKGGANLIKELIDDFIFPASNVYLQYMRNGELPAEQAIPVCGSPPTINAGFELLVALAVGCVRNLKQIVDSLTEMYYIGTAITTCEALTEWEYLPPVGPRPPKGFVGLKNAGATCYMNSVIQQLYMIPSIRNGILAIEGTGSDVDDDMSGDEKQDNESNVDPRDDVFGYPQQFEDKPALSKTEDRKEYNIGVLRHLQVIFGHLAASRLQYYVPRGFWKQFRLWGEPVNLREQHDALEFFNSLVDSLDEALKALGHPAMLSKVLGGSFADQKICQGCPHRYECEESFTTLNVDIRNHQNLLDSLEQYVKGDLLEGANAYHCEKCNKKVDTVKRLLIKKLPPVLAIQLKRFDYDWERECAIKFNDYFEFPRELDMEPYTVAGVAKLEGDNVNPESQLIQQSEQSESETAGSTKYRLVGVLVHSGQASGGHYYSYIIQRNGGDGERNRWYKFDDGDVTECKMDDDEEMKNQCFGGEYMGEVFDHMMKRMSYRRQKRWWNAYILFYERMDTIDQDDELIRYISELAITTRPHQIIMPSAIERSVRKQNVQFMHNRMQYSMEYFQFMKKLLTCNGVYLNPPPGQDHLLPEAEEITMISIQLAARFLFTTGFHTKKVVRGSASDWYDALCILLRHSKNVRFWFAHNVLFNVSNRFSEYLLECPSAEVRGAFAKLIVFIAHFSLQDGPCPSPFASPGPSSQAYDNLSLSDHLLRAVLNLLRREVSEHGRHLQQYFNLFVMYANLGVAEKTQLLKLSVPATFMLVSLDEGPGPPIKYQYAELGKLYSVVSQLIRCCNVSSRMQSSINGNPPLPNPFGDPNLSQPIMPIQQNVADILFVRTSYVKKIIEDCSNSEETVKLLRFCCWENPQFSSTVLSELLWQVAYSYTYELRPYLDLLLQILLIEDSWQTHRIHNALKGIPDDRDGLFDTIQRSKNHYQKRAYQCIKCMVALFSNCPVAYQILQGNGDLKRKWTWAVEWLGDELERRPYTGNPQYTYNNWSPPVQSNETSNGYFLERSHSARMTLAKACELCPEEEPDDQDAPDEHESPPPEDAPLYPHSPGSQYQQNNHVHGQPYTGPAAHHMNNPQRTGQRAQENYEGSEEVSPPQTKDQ
Chain of USP7 (Q93009 whole entry, looked up): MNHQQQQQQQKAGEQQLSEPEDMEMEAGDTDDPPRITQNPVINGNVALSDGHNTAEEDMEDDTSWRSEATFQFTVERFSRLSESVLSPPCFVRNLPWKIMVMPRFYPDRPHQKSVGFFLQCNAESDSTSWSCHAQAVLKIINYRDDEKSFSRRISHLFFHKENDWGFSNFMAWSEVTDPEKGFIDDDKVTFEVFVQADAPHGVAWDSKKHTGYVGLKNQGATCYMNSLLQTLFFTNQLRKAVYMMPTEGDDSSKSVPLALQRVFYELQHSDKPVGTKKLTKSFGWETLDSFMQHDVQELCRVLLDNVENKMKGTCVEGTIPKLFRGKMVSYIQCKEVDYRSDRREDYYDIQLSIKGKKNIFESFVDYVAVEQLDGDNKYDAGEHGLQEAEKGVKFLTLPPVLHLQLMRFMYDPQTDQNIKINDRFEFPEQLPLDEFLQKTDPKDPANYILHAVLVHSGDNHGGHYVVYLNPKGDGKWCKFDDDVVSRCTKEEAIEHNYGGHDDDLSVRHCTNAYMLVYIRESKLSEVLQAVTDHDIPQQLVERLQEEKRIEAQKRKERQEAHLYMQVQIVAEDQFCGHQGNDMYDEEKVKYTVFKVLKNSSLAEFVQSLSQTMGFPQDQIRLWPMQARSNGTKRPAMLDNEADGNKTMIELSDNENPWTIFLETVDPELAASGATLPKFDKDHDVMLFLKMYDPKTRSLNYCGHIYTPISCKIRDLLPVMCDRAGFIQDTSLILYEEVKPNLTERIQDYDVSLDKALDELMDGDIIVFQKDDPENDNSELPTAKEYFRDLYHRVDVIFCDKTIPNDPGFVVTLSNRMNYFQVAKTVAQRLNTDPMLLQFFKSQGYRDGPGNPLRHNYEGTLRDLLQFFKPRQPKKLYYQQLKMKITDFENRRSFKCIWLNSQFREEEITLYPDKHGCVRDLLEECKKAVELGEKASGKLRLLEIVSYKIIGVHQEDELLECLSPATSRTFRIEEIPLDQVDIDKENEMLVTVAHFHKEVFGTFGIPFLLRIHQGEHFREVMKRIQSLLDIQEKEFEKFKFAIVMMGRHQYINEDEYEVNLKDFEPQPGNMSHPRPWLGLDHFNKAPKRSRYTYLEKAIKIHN
Chain of UniProt O00487 (O00487 whole entry): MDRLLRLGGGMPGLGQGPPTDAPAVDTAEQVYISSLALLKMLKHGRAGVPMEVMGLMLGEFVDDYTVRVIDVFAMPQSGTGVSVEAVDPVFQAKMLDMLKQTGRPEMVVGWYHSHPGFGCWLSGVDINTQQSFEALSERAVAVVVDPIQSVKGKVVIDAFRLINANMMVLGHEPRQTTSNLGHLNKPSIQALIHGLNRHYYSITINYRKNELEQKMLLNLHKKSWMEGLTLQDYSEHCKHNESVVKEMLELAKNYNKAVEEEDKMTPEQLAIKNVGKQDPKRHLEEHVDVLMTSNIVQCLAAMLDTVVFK

O=C(CCl)NC1CCCCNC1=O (stereo not given)
inactive: USP42 0.0716 | USP46 -0.113 | USP47 -0.161 | USP48 -0.154 | USP5 -0.327 | USP54 0.114 | USP7 -0.264 | USP8 -0.134 | USP9X -0.297 | UniProt O00487 -0.13

Reference: the supplement of paper PMC11732987, “Enantioselective OTUD7B fragment discovery through chemoproteomics screening and high-throughput optimisation” (Communications Chemistry, 2025)
